Laboratory results as given in PubChem BioAssay (EPA / NIEHS).
Values joined by “and” are separate entries in the source; they are usually repeats but may differ in a detail not shown here. Identical values can stand only once. Results filed as inconclusive are left out. Active and inactive are the calls of the source. The calls were made as follows: active = hit-call score of the fitted dose curve at least 0.9, where 1 is the maximum; inconclusive = response in the unintended direction; inactive = score below 0.9.

What follows are compounds tested against human MET Proto-Oncogene, Receptor Tyrosine Kinase (MET), MET (gene 4233) (UniProt P08581) (assay: NVS_ENZ_hMet: NovaScreen (NVS) Enzymatic Assay for human MET Proto-Oncogene, Receptor Tyrosine Kinase (MET) (AID 2283180)).
Method: NVS_ENZ_hMet is a biochemical, single-readout assay that uses extracted gene-proteins in a cell-free assay. Measurements were taken 1 hour after chemical dosing in a 384-well plate.NVS_ENZ_hMet is one of one assay component(s) measured or calculated from the NVS_ENZ_hMet assay. It is designed to make measurements of enzyme activity, a form of enzyme reporter, as detected with fluorescence intensity signals by Fluorescence and electrophoretic mobility shift technology.Data from the assay component NVS_ENZ_hMet was analyzed into 1 assay endpoint. This assay endpoint, NVS_ENZ_hMet, was analyzed in the positive analysis fitting direction relative to DMSO as the negative control and baseline of activity. Using a type of enzyme reporter, loss-of-signal activity can be used to understand changes in the enzymatic activity as they relate to the gene MET. Furthermore, this assay endpoint can be referred to as a primary readout, because this assay has produced multiple assay endpoints where this one serves a enzymatic activity function. To generalize the intended target to other relatable targets, this assay endpoint is annotated to the kinase intended target family, where the subfamily is receptor tyrosine kinase.
Binding assays used specific radioligands (tritiated, iodinated) with non-radioactive competitive displacement ligands in agonist or antagonist protocols (as indicated) and various reference compounds and inhibitors to titrate specific binding to receptors and transporters. Most enzyme assays (CYPs, kinases, phosphatases, proteases, HDACs) used recombinant protein and specific substrates (fluorescence mostly, some colorimetric and radioactive) and inhibitors, followed by a biochemical separation of substrate and product. All assays for the biochemical HTS were initially run in duplicate at a single concentration (10 uM for CYP450 assays and 25 uM for all others). Assay-chemical combinations meeting a pre-defined threshold (e.g., 30% inhibition and other criteria defined below) were then run in singleton concentration-response format with maximum concentration of 20 uM for CYPs and 50 uM for all others. Each assay was run with positive and negative controls, and concurrent controls on every plate. The follow-up (secondary) screen tested active chemical-pairs in concentration series, as well as a few additional assays not tested in the primary screen, some selected negative inactives, and several cases re-run in the concentration series for confirmatory purposes.

human MET Proto-Oncogene, Receptor Tyrosine Kinase (MET), MET (gene 4233), sequence (P08581 whole entry, looked up): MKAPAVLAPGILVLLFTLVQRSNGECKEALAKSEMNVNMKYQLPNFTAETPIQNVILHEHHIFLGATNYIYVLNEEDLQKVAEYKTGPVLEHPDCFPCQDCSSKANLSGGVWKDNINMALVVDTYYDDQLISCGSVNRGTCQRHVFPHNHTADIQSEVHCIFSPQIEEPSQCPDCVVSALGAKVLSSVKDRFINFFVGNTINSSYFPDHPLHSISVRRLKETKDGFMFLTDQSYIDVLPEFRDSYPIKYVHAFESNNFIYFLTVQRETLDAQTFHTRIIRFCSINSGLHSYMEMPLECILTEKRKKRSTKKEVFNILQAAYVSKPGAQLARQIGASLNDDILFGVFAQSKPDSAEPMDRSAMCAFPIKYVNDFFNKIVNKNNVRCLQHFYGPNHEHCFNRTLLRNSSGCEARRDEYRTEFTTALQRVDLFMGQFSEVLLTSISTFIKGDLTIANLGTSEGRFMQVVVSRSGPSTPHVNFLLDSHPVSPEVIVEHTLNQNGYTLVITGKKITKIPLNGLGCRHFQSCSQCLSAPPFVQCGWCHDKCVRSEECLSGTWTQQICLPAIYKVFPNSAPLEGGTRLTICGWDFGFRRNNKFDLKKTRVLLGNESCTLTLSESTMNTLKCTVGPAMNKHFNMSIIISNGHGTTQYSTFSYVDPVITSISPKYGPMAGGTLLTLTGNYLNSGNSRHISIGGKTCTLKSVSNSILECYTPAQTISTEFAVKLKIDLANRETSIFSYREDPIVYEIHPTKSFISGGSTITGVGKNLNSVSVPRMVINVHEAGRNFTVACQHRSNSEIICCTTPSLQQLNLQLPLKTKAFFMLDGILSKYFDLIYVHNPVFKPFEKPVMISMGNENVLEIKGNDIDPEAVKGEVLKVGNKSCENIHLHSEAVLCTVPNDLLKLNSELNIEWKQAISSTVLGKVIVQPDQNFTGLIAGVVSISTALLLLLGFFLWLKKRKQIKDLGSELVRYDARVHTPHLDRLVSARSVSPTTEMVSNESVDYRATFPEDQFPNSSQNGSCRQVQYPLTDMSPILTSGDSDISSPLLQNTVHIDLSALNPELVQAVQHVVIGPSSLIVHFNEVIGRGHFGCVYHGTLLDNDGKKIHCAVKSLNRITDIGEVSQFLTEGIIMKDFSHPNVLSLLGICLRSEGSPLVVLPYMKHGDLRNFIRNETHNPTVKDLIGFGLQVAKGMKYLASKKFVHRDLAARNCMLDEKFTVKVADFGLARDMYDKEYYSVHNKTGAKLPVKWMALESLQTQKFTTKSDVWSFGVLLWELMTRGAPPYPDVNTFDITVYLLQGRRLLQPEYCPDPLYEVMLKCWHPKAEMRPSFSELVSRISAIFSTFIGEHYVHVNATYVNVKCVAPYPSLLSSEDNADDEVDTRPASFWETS

Row | SMILES | outcome | AC50
1 | CNS(=O)(=O)c1cc(C(=O)N2CCC(CCN3C4CCC3CC(n3c(C)nc5ccccc53)C4)(c3cccc(F)c3)CC2)c(Cl)cc1F (stereo not given) | inactive | 
2 | CC(C)CCCCCCc1ccc(O)cc1 | inactive | 
3 | CCN(CC)C(=O)c1cc(S(=O)(=O)Cc2ccccc2)c(N2CCC(c3ccccc3)CC2)cc1N(CC)CCN(C)C | inactive | 
4 | S=C([S-])NCCNC(=S)[S-].[Mn+2] |  | 20.5 µM (active)
5 | OCC(CO)n1cnc(-c2ccc(F)cc2)c1-c1ccnc(Oc2ccccc2)n1 | inactive | 
6 | CCN(CC)CCNc1ccc(CNC=O)c2sc3ccc(OC)cc3c(=O)c12 | inactive | 
7 | CCCCCCCCCCCCc1ccccc1S(=O)(=O)O |  | 26.2 µM (active)
8 | O=C(c1ccccc1)c1ccccc1 | inactive | 
9 | O=C(NO)C1(NS(=O)(=O)c2ccc(Oc3ccc(F)cc3)cc2)CCOCC1 | inactive | 
10 | CCCCCCCCCCCCCCOS(=O)(=O)O |  | 18.5 µM (active)
11 | CCc1nc(N)nc(N)c1-c1ccc(Cl)cc1 | inactive | 
12 | CC(O)CO (stereo not given) | inactive | 
13 | O=C(Oc1ccccc1)c1cccc(C(=O)Oc2ccccc2)c1 | inactive | 
14 | NCCO | inactive | 
15 | c1ccc2ccccc2c1 | inactive | 
16 | COCC(C)OCC(C)O (stereo not given) | inactive | 
17 | CN(C)c1ccc(N=NS(=O)(=O)O)cc1 | inactive | 
18 | FC(F)(F)C(F)(F)C(F)(F)C(F)(F)C(F)(F)C(F)(F)CCI | inactive | 
19 | Cc1ncc([C@@H](CCCCCCc2ccc3c(n2)NCCC3)CC(=O)O)cn1 | inactive | 
20 | CCOCCOCCO | inactive | 

Row | SMILES | outcome | AC50
21 | CCCC(CCC)C(=O)O | inactive | 
22 | CCCOC(=O)c1cc(O)c(O)c(O)c1 | inactive | 
23 | Fc1ccccc1[C@@H](F)COC1CCC(Nc2ncnc3[nH]ncc23)CC1 (stereo not given in full) | inactive | 
24 | CC(C)=CCC/C(C)=C/CO | inactive | 
25 | CCN(Cc1cccnc1)C(=O)c1cccc(Cl)c1[C@]1(C)C(=O)N(Cc2ccc(OC)cc2OC)c2ccc(Cl)cc21 | inactive | 
26 | O=C1NC(=O)C(c2ccccc2)(c2ccccc2)N1 | inactive | 
27 | COc1cc(C(=O)NC2CCN(C)CC2)ccc1Nc1ncc2c(n1)N(C1CCCC1)CC(F)(F)C(=O)N2C | inactive | 
28 | O=C(O)c1cccc(Oc2ccccc2)c1 | inactive | 
29 | Cc1ccc(N)cc1O | inactive | 
30 | N[C@@H](Cc1cc(I)c(Oc2ccc(O)c(I)c2)c(I)c1)C(=O)O | inactive | 
31 | O=C(O)Cc1cc(I)c(Oc2cc(I)c(O)c(I)c2)c(I)c1 |  | 26.7 µM (active)
32 | S=C(S)NCCNC(=S)S.[Mn+2].[S-]C([S-])=NCCN=C([S-])[S-].[Zn+2] |  | 11 µM (active) and 4.32 µM (active) and 18.9 µM (active)
33 | CCCCc1ccc2c(n1)[C@@H](c1ccc(OC)cc1C[C@H](C)C(=O)O)[C@H](C(=O)O)[C@H]2c1ccc2c(c1)OCO2 | inactive | 
34 | N#CCCCCC#N | inactive | 
35 | COc1ccc(OC(F)(F)F)cc1CN[C@H]1CCCN[C@H]1c1ccccc1 | inactive | 
36 | CC/C(=C(\c1ccccc1)c1ccc(OCCN(C)C)cc1)c1ccccc1 | inactive | 
37 | Cc1nc(-c2ccccn2)ncc1C(=O)Nn1cc(C)c2cc(F)ccc21 | inactive | 
38 | CC(=O)Oc1ccccc1C(=O)O | inactive | 
39 | O=C(O)c1cc(N=Nc2ccc(S(=O)(=O)Nc3ccccn3)cc2)ccc1O | inactive | 
40 | O=C(O)c1ccc2c(c1)nc(C(=O)NC1CCN(C3CC3)CC1)n2Cc1cc(-c2ccc(Cl)s2)on1 | inactive | 
